“And” between values parts separate entries of the source, which are not always exact repeats. Equal entries are not always repeated. The source made the active and inactive calls. Where a call stands in place of a potency, no number is given. Unless noted, calls come from the whole dose curve; as a rule, active = well fitted curve in the direction sought with a large enough effect in the repeat runs; inconclusive = weak or mixed curves; inactive = no such curve, though single readings can be large; an effect the other way counts as inactive or inconclusive.
How the values were obtained:
[1] = qHTS assay for small molecule agonists of the p53 signaling pathway - cell viability (AID 651633; calls by dose curve; note: nearly all actives have a fitted effect of over 30% in size; note: potency is the fitted concentration of half-maximal effect)
How it was run: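 p53RE-bla cells, seeded at 4,000 per well and rested 5 h at 37 C/5% CO2, received compounds in DMSO for 16 h at 37 C. CellTiter-Glo was then added, and luminescence was read after 30 min at room temperature to gauge cytotoxicity.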

[2] = qHTS assay for small molecule disruptors of the mitochondrial membrane potential - cell viability (AID 720634; calls by dose curve; note: nearly all actives have a fitted effect of over 20% in size; note: potency is the fitted concentration of half-maximal effect)
How it was run: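 Measuring cytotoxicity alongside mitochondrial potential, the screen quantified ATP by luminescence in HepG2 cells after 1 hr compound incubation and a 30 min room-temperature CellTiter-Glo step.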

[3] = qHTS assay for small molecule disruptors of the mitochondrial membrane potential (AID 720635); note: potency is the fitted concentration of half-maximal effect
How it was run: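 HepG2 cells (2,000/well) attached overnight at 37C, then took compound for 1 hr at 37C, 5% CO2. Mito-MPS dye was added for 30 min; fluorescence was read at 490/535 nm (monomers) and 540/590 nm (aggregates).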

[4] = qHTS assay to test for compound auto fluorescence at 460 nm (blue) in HEK293 cells (AID 720678)
How it was run: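 Intrinsic compound fluorescence is recorded in live HEK293 cultures after overnight incubation at 37C, 5% CO2, using excitation 405 nm and emission 460 nm. Values are referenced to triamterene.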

[5] = qHTS assay to test for compound auto fluorescence at 535 nm (green) in HEK293 cells (AID 720680)
[6] = target: Glucocorticoid receptor (Homo sapiens) (UniProt P04150); assay: qHTS assay to identify small molecule agonists of the glucocorticoid receptor (GR) signaling pathway (AID 720691; active = well fitted activation curve with a large enough effect in the signal ratio in the repeat runs, not every such curve was filed as active; inconclusive = weak or mixed curves, or effect the other way; inactive = no such curve, though single readings can be large or run the other way; the % refers to the signal ratio)
How it was run: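 Reporter read-out: fluorescence intensity following 2 h room-temperature LiveBLAzer B/G FRET substrate loading. Prior step: GR-bla HeLa cells held 4 h, then treated 18 h at 37 C.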

[7] = target: Glucocorticoid receptor (Homo sapiens) (UniProt P04150); assay: qHTS assay to identify small molecule antagonists of the glucocorticoid receptor (GR) signaling pathway (AID 720692; active = well fitted inhibition curve with a large enough effect in the signal ratio in the repeat runs, not every such curve was filed as active; inconclusive = weak or mixed curves, or effect the other way; inactive = no such curve, though single readings can be large or run the other way; the % refers to the signal ratio)
How it was run: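 Dexamethasone (5 nM final) stimulated a stably integrated GRE-beta-lactamase reporter in HeLa cells during 18 h co-incubation with compounds; signal was quantified as fluorescence intensity of B/G FRET substrate after 2 h.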

[8] = qHTS assay to identify small molecule antagonists of the glucocorticoid receptor (GR) signaling pathway - cell viability counter screen (AID 720693); note: nearly all actives have a fitted effect of over 55% in size; note: potency is the fitted concentration of half-maximal effect
[9] = qHTS assay to identify small molecule antagonists of the androgen receptor (AR) signaling pathway - cell viability counter screen (AID 743033; note: nearly all actives have a fitted effect of over 45% in size; note: potency is the fitted concentration of half-maximal effect)
[10] = qHTS assay to identify small molecule antagonists of the androgen receptor (AR) signaling pathway using the MDA cell line - cell viability counter screen (AID 743041; note: nearly all actives have a fitted effect of over 45% in size; note: potency is the fitted concentration of half-maximal effect)
How it was run: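 Viability counter screen run alongside the AR antagonist reporter: cells seeded 5 h before compound, R1881 added, 16 h incubation at 37C without CO2, fluorescent CellTiter-Fluor signal quantified.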

[11] = qHTS assay to identify small molecule antagonists of the thyroid receptor (TR) signaling pathway - cell viability counter screen (AID 743064); note: nearly all actives have a fitted effect of over 50% in size; note: potency is the fitted concentration of half-maximal effect
How it was run: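 In-well cytotoxicity read by CellTiter-Fluor (30 min, 37 C) following 23.5 h exposure of GH3 cells bearing a TRE-luciferase sensor. Compounds were added alongside 1 nM (final) T3 to drive TR transactivation.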

[12] = system: thyroid hormone receptor (rat, GH3 cells); assay: qHTS assay to identify small molecule agonists of the thyroid receptor (TR) signaling pathway (AID 743066; calls by dose curve)
[13] = target: Estrogen receptor (Homo sapiens) (UniProt P03372); assay: qHTS assay to identify small molecule antagonists of the estrogen receptor alpha (ER-alpha) signaling pathway (AID 743069; active = well fitted curve in the direction sought with a large enough effect in the signal ratio in the repeat runs, not every such curve was filed as active; inconclusive = weak or mixed curves, or effect the other way; inactive = no such curve, though single readings can be large or run the other way; the % refers to the signal ratio)
How it was run: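 Estradiol-stimulated ER-alpha-UAS-bla HEK293 cells, 18 hr compound exposure at 37C. LiveBLAzer B/G substrate, 2 hr RT, fluorescence read.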

[14] = target: Estrogen receptor (Homo sapiens) (UniProt P03372); assay: qHTS assay to identify small molecule agonists of the estrogen receptor alpha (ER-alpha) signaling pathway (AID 743075; calls by dose curve;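 note: HEK293 GripTite cells with ER-alpha and UAS-driven beta-lactamase reporter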; note: potency is the fitted concentration of half-maximal effect)
[15] = target: Estrogen receptor (Homo sapiens) (UniProt P03372); assay: qHTS assay to identify small molecule agonists of the estrogen receptor alpha (ER-alpha) signaling pathway using the BG1 cell line (AID 743079); note: nearly all actives have a fitted effect of over 20% in size
[16] = qHTS assay to identify small molecule antagonists of the estrogen receptor alpha (ER-alpha) signaling pathway using the BG1 cell line (AID 743080; calls by dose curve;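 note: BG1 cells stimulated with 17beta-estradiol alongside compound; series mostly up to about 70 µM; nearly all actives have a fitted effect of over 25% in size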)
How it was run: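 Readout is ONE-Glo luminescence, taken 30 min at room temperature after reagent addition, preceded by a CellTiter-Fluor viability read; BG1-Luc-4E2 cells had received compound and 17beta-estradiol for 21.5 h at 37 C.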

[17] = target: Nuclear receptor subfamily 1 group I member 2 (Homo sapiens) (UniProt O75469); assay: Human pregnane X receptor (PXR) activation by small molecules, qHTS assay (AID 1346985); note: nearly all actives have a fitted effect of over 40% in size; note: potency is the fitted concentration of half-maximal effect
How it was run: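 DPX-2 cells (HepG2 co-transfected with a PXR response element and a CYP3A4-promoter luciferase construct) were seeded at 2,000 per well, rested 5 hr at 37C, then exposed to DMSO-dissolved compounds for 24 hr. Activation was read as luciferase luminescence.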

[18] = qHTS assay to test for compound auto fluorescence at 590 nm (red) in HEK293 cell free culture (AID 720683)
How it was run: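 Tox21 10K library compounds were pinned into cell-free DMEM with 10% FBS and fluorescence was read at excitation 540 nm. Activity is expressed as Rose Bengal sodium equivalency.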

[19] = qHTS assay for identifying genotoxic compounds that show differential cytotoxicity against isogenic chicken DT40 cell lines with known DNA damage response pathways - Rad54/Ku70 mutant cell line (AID 743015); note: nearly all actives have a fitted effect of over 60% in size; note: potency is the fitted concentration of half-maximal effect
[20] = qHTS assay to identify small molecule antagonists of the thyroid receptor (TR) signaling pathway (AID 743065); note: nearly all actives have a fitted effect of over 55% in size; note: potency is the fitted concentration of half-maximal effect
How it was run: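 GH3.TRE-Luc rat pituitary cells carrying two TR response elements driving luciferase were plated for 4 h, given compound plus 1 nM T3 (final), and incubated 23.5 h at 37 C. ONE-Glo luminescence measured reporter inhibition; CellTiter-Fluor fluorescence tracked cytotoxicity.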

Chain of Glucocorticoid receptor (Homo sapiens) (P04150 whole entry, looked up): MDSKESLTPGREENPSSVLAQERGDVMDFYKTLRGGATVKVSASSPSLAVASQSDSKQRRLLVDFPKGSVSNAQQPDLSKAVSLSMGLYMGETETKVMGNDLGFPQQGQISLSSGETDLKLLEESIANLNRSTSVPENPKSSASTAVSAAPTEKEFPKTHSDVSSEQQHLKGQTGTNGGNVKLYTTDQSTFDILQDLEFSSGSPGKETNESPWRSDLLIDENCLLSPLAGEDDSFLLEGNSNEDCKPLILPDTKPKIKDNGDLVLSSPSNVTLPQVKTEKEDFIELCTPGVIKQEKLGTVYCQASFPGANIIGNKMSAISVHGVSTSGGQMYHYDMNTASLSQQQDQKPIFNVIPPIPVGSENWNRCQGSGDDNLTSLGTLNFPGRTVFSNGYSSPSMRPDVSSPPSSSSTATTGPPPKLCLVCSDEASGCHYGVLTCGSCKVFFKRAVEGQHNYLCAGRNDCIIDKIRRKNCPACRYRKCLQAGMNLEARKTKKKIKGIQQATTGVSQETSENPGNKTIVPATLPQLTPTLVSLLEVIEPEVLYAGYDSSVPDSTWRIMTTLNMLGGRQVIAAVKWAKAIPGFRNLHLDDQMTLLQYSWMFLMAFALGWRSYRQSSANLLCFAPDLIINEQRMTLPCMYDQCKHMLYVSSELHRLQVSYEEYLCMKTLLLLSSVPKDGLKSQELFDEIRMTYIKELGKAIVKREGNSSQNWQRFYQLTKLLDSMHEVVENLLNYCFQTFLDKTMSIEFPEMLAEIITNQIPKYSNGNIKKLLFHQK
Chain of Estrogen receptor (Homo sapiens) (P03372 whole entry, looked up): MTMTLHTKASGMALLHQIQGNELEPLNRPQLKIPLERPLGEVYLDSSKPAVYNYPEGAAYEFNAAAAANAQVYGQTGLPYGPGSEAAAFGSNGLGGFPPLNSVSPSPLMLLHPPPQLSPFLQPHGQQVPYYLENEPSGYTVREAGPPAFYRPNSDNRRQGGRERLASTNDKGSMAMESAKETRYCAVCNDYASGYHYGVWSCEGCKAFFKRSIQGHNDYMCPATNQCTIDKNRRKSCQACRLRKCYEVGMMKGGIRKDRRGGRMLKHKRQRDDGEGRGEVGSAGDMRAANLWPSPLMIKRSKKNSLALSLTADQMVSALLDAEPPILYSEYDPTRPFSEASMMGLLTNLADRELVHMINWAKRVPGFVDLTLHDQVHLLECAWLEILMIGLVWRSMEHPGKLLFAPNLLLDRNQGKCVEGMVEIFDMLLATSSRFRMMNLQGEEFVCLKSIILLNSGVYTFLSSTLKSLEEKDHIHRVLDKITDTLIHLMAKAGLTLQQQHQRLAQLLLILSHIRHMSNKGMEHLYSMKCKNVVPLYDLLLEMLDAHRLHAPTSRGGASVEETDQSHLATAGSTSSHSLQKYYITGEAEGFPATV

Row | Structure (SMILES) | Potency [1] | Potency [2] | Potency [3] | Potency [4] | Potency [5] | Potency [6] | Potency [7] | Potency [8] | Potency [9] | Potency [10] | Potency [11] | Potency [12] | Potency [13] | Potency [14] | Potency [15] | Potency [16] | Potency [17] | outcome [18] | Potency [19] | Potency [20]
1 | CNc1ccc(C(=O)CC(O)CCC(C)C2OC(=O)CC(O)CC(=O)CC(O)CC(O)CC(O)CC(O)CC3(O)CC(O)C(C(=O)OC)C(CC(O[C@@H]4O[C@H](C)[C@@H](O)[C@H](N)[C@@H]4O)/C=C/C=C/C=C/C=C/C=C/C=C/C=C/C2C)O3)cc1 (stereo partly drawn) | inactive | inactive | 16.8 µM (active) | inactive | inactive | inactive | inactive | inactive | inactive | inactive | inactive | inactive | inactive | inactive | inactive | inactive | inactive | – | – | –
2 | CN1[C@H]2CC[C@@H]1[C@@H](C(=O)O)[C@@H](OC(=O)c1ccccc1)C2 | inactive | inactive | inactive | inactive | inactive | – | – | inactive | inactive | inactive | inactive | inactive | inactive | inactive | inactive | inactive | inactive | inactive | inactive | inactive
3 | Oc1cc[c]([Hg][Cl])cc1 | 9.44 µM (active) and 16.8 µM (active) | 16.8 µM (active) | 11.9 µM (active) | inactive | inactive | – | – | 6.74 µM (active) and 19 µM (active) | 7.56 µM (active) and 19 µM (active) | 11.9 µM (active) and 13.3 µM (active) | 596 nM (active) and 841 nM (active) | – | – | 21.3 µM [inconclusive] (active) | – | – | – | inactive | 0.473 µM (active) | 422 nM (active) and 531 nM (active)
4 | O=C1CCO1 | inactive | inactive | inactive | inactive | – | inactive | inactive | inactive | – | inactive | inactive | inactive | inactive | inactive | inactive | inactive | inactive | inactive | inactive | inactive
5 | CCCC(C)(COC(N)=O)COC(=O)NC1CC1 (stereo not drawn) | inactive | inactive | inactive | inactive | inactive | inactive | inactive | inactive | inactive | inactive | inactive | inactive | inactive | inactive | inactive | inactive | inactive | inactive | inactive | inactive
6 | C[N+]1([O-])[C@@H]2CC[C@H]1CC(OC(=O)C(CO)c1ccccc1)C2 (stereo partly drawn) | – | – | inactive | inactive | – | inactive | inactive | inactive | inactive | inactive | inactive | – | inactive | inactive | inactive | inactive | inactive | inactive | inactive | –
7 | CNC(C)C(O)c1ccc(O)cc1 (stereo not drawn) | inactive | inactive | inactive | inactive | inactive | – | – | – | inactive | inactive | inactive | inactive | inactive | inactive | inactive | inactive | inactive | inactive | inactive | inactive
8 | CNC(=O)Oc1ccccc1C(=O)Nc1ccccc1 | inactive | – | 5.96 µM (active) | inactive | inactive | inactive | inactive | inactive | – | inactive | inactive | inactive | inactive | inactive | – | – | 22.4 µM (active) | inactive | 29.8 µM (active) | –
9 | Cc1cccc(C(C)c2cnc[nH]2)c1C (stereo not drawn) | inactive | inactive | inactive | inactive | – | inactive | – | inactive | inactive | inactive | inactive | inactive | – | – | – | – | inactive | inactive | – | inactive
10 | CCCCC[C@@H](O)C1C(=O)OC(C)[C@H](O)/C=C/C=C/C=C/C=C/C=C(\C)C(O)C(O)C(O)C[C@H](O)C[C@H](O)C[C@H](O)C[C@H](O)C[C@@H]1O (stereo partly drawn) | inactive | inactive | inactive | inactive | – | inactive | inactive | – | inactive | inactive | inactive | inactive | inactive | inactive | inactive | inactive | inactive | inactive | inactive | inactive
11 | CCCCCc1cc(O)c2c(c1)OC(C)(C)[C@@H]1CCC(C)=C[C@@H]21 | 23.7 µM (active) | – | 3.76 µM (active) | inactive | inactive | – | – | 23.9 µM (active) | inactive | inactive | 13.3 µM (active) | – | – | inactive | – | inactive | 7.94 µM (active) | – | 10.6 µM (active) | 16.8 µM (active)
12 | COC([CH2][Hg])CNC(=O)c1ccccc1OCC(=O)O (stereo not drawn) | inactive | – | inactive | inactive | inactive | inactive | inactive | inactive | inactive | – | inactive | – | inactive | inactive | inactive | inactive | inactive | – | 2.98 µM (active) | –
13 | C[C@H]1CC[C@]2(NC1)O[C@H]1C[C@H]3[C@@H]4CC[C@H]5C[C@@H](O[C@@H]6O[C@H](CO)[C@H](O[C@@H]7O[C@H](CO)[C@@H](O)[C@H](O[C@@H]8OC[C@@H](O)[C@H](O)[C@H]8O)[C@H]7O[C@@H]7O[C@H](CO)[C@@H](O)[C@H](O)[C@H]7O)[C@H](O)[C@H]6O)CC[C@]5(C)[C@H]4CC[C@]3(C)[C@H]1[C@@H]2C | 2.11 µM (active) | 3.35 µM (active) | 1.97 µM (active) | inactive | inactive | – | – | 2.39 µM (active) | 4.77 µM (active) | 6.68 µM (active) | 2.37 µM (active) | – | – | 9.52 µM [inconclusive] (active) | – | – | inactive | – | 2.37 µM (active) | 2.37 µM (active)
14 | CC1(C)[C@H](C=C(Cl)Cl)[C@H]1C(=O)OCc1c(F)c(F)cc(F)c1F | – | inactive | 22.1 µM (active) | – | inactive | inactive | inactive | inactive | inactive | inactive | – | inactive | inactive | inactive | inactive | inactive | inactive | inactive | inactive | inactive
15 | C[N+]1(C)CCCCC1COC(=O)C(O)(c1ccccc1)c1ccccc1 (stereo not drawn) | inactive | inactive | – | inactive | inactive | inactive | inactive | – | inactive | inactive | – | – | – | – | – | – | inactive | inactive | inactive | –
